# Test results taken from PubChem BioAssay AID624459 (National Center for Advancing Translational Sciences (NCATS), 2012).
# Active and inactive are the calls of the source. The rule behind the calls is not given here.
# Experiment: HTS Assay for Allosteric Antagonists of the Human D2 Dopamine Receptor: Hit Validation in Parental Cell Line
compound,measurement,value
NCCc1ccc(O)c(O)c1,outcome,inactive
